Data on six compounds can be found in PubChem BioAssay (Tox21).

A short description of experiment [1]: Nuclear factor erythroid 2-related factor 2/antioxidant responsive element (Nrf2/ARE) small molecule agonists: qHTS cell viability counter screen in human keratinocytes (AID 1919968; active = well fitted cell-killing curve with a large enough effect in the repeat runs; note: nearly all actives have a fitted effect of over 55% in size; note: potency is the fitted concentration of half-maximal effect). The gist of the method: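 Cells of the KeratinoSens line were plated at 1,500 per well and left for 5 h before compound transfer from DMSO stocks. After a 23 h incubation (37 C, 5% CO2), CellTiter-Fluor was added. Signal was taken as fluorescence intensity 1 h later.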

Experiment [2] in a line: Nuclear factor erythroid 2-related factor 2/antioxidant responsive element (Nrf2/ARE) small molecule agonists: luciferase reporter gene qHTS assay in human keratinocytes (AID 1919969). Note: nearly all actives have a fitted effect of over 35% in size. Note: potency is the fitted concentration of half-maximal effect. A general note: In a reporter assay the amount or activity of a reporter protein is the signal.
Experiment [3] addresses Gonadotropin-releasing hormone receptor (Homo sapiens) (UniProt P30968). Put plainly: Human gonadotropin-releasing hormone receptor (GnRHR) small molecule agonists, calcium flux assay in GnRHR-HEK293 cells (AID 1920063). Note: nearly all actives have a fitted effect of over 35% in size. The gist of the method: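 Compounds dissolved in DMSO are pin-transferred onto dye-loaded GnRHR-HEK293 cells, which were seeded 18 h before at 37 C/5% CO2. Calcium signal is read as fluorescence intensity at 1 s intervals for 3 min.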
For orientation: A change in cytosolic calcium serves as a functional read-out for many receptors and channels.

A short description of experiment [4]: G protein-coupled receptor (GPCR) small molecule agonists, calcium flux assay: HEK293 wild type cell line counter screen (AID 1920065). The essentials: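 Tox21 10K compounds, 15 concentrations each in triplicate, pin-transferred in DMSO onto dye-loaded cells; kinetic read at 480/540 nm for 3 min, 1 s intervals.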
Experiment [5] can be described thus: p53 small molecule agonists, cell-based qHTS assay with human liver microsomes (AID 1963577).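 Note: p53 response element beta-lactamase reporter cells with liver microsomes plus NADPH.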 The gist of the method:
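With metabolic activation: human liver microsomes (0.5 mg/mL final) plus NADPH (0.5 mg/mL final) added alongside compounds to p53RE-bla cells; 16 h 37 C exposure; beta-lactamase read by LiveBLAzer fluorescence.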

Experiment [6] can be described thus: p53 small molecule agonists, cell-based qHTS assay with rat liver microsomes (AID 1963578). The essentials: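 Metabolic activation by rat liver microsomes and NADPH, each 0.5 mg/mL final, added right after compounds to p53RE-bla reporter cells (4,000/well, plated 5 h earlier). 16 h at 37 C, then LiveBLAzer substrate for 2 h at room temperature in the dark; fluorescence read-out.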
Background: In qHTS, concentration-response curves come from the screen itself.

A short description of experiment [7]: p53 small molecule agonists, cell-based qHTS assay with human liver microsomes: qHTS cell viability counter screen (AID 1963579). Note: nearly all actives have a fitted effect of over 45% in size. Note: potency is the fitted concentration of half-maximal effect. The essentials:
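Metabolic activation used human liver microsomes and NADPH, both 0.5 mg/mL final, over 16 hours at 37 C on p53RE-bla cells (4,000/well). Cytotoxicity measured by CellTiter-Glo luminescence, 30 min at room temperature.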

A short description of experiment [8]: p53 small molecule agonists, cell-based qHTS assay with rat liver microsomes: qHTS cell viability counter screen (AID 1963580). Note: nearly all actives have a fitted effect of over 45% in size. Note: potency is the fitted concentration of half-maximal effect. The gist of the method:
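After the beta-lactamase ratio was read, CellTiter-Glo was added to the same wells and luminescence measured at 30 min; cells had been treated 16 h at 37 C with compounds, rat liver microsomes and NADPH (0.5 mg/mL final each).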

Experiment [9] in a line: p53 small molecule agonists, cell-based qHTS assay: qHTS cell viability counter screen (AID 1963581). Note: nearly all actives have a fitted effect of over 45% in size. Note: potency is the fitted concentration of half-maximal effect. The gist of the method:
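ATP content measured by luminescence in HCT-116 p53RE-bla cells treated 16 h at 37 C, same wells as the reporter screen.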

Experiment [10] is described as follows: p53 small molecule agonists, cell-based qHTS assay (AID 1963582; active = well fitted activation curve with a large enough effect in the signal ratio in the repeat runs, not every such curve was filed as active; the % refers to the signal ratio). The essentials:
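16 h compound exposure (37 C) of p53 response element–bla cells, preceded by 5 h recovery at 37 C/5% CO2; read-out via LiveBLAzer B/G FRET substrate, 2 h RT, fluorescence intensity.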

Experiment [11] addresses 5-hydroxytryptamine receptor 2A (Homo sapiens) (UniProt P28223). Briefly: 5-hydroxytryptamine receptor 2A (HTR2A) small molecule antagonists, cell-based qHTS assay (AID 1963586). Note: nearly all actives have a fitted effect of over 45% in size. The gist of the method: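 CHO cells stably expressing human HTR2A were plated for 18 h at 37 C, then loaded with calcium dye for 1 h. Compounds were preincubated 5 min at room temperature before DOI (4 nM solution) was added. Kinetic fluorescence was read for 3 min.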

For experiment [12] the target is unchanged. Briefly: 5-hydroxytryptamine receptor 2A (HTR2A) small molecule agonists, cell-based qHTS assay (AID 1963587). Note: nearly all actives have a fitted effect of over 30% in size. The essentials:
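CHO cells stably expressing human HTR2A, plated 18 h, loaded with calcium dye 1 h at 37 C. Agonist mode: compounds added and intracellular calcium fluorescence recorded kinetically for 2 min at 1 sec intervals.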

Experiment [13] addresses Muscarinic acetylcholine receptor M1 (Homo sapiens) (UniProt P11229). Briefly: Cholinergic receptor muscarinic 1 (CHRM1) small molecule agonists, cell-based qHTS assay (AID 1963589). Note: nearly all actives have a fitted effect of over 35% in size. The essentials: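 Homogeneous fluorescence calcium flux, agonist mode. Human M1-expressing CHO cells; compound dosed at 15 concentrations, three independent runs; signal sampled every 1 sec.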

Experiment [14] is described as follows: cAMP Responsive Elements (CRE) small molecule agonists, cell-based qHTS assay (AID 1963590). The gist of the method: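 HEK 293T cells stably bearing CRE-bla were plated at 2,000 cells per well and rested 18 h. Compounds, positive controls or DMSO were added for 3 h at 37 C. LiveBLAzer B/G substrate was then loaded for 2 h at room temperature.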
The nature of experiment [15]: cAMP Responsive Elements (CRE) small molecule antagonists, cell-based qHTS assay (AID 1963591; active = well fitted inhibition curve with a large enough effect in the signal ratio in the repeat runs, not every such curve was filed as active; the % refers to the signal ratio). The gist of the method: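 First, CRE-bla HEK293T cells settled 18 h at 37 C. Next, compound and 0.25 uM final NKH477 were applied for 3 h. Last, LiveBLAzer B/G substrate was loaded for 2 h at room temperature.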
Experiment [16] deals with Beta-2 adrenergic receptor (Homo sapiens) (UniProt P07550). Briefly: Adrenergic beta2 receptor (ADRB2) small molecule antagonists, cell-based qHTS assay (AID 1963592). Note: series mostly up to about 92 µM; nearly all actives have a fitted effect of over 50% in size. The essentials: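 Assay format: CHO-ADRB2 cells, 18-20hr seeding at 37C/5% CO2, then compound plus 1nM isoproterenol agonist mix for 0.5hr RT. Homogeneous time-resolved fluorescence cAMP detection after 1hr, expressed as 665/615 nm ratio.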

For experiment [17], the target named is D(2) dopamine receptor (Homo sapiens) (UniProt P14416). Briefly: Dopamine D2 receptor (DRD2) small molecule antagonists, cell-based qHTS assay (AID 1963595; active = well fitted inhibition curve with a large enough effect in the signal ratio in the repeat runs, with a control signal flat; the % refers to the signal ratio; note: potency is the fitted concentration of half-maximal effect). The gist of the method: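 HEK293 cells stably expressing DRD2, preincubated with 0.1 mM Ro20-1724 and compounds 10 min, were stimulated with 200 nM NKH477 plus 12 nM quinpirole for 30 min at room temperature; cAMP measured by HTRF (665/620 nm).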

The target in experiment [18] is Muscarinic acetylcholine receptor M1 (Homo sapiens) (UniProt P11229). Put plainly: Cholinergic receptor muscarinic 1 (CHRM1) small molecule antagonists, cell-based qHTS assay (AID 1963588). Note: nearly all actives have a fitted effect of over 40% in size. The gist of the method: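 Compounds were tested at 15 concentrations in three independent runs. Dye-loaded CHRM1-CHO cells were exposed 5 min at room temperature before stimulation by acetylcholine added at 50nM. Intracellular calcium was read kinetically on FDSS for 3 min.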

Experiment [19] deals with D(2) dopamine receptor (Homo sapiens) (UniProt P14416). Put plainly: Dopamine D2 receptor (DRD2) small molecule agonists, cell-based qHTS assay (AID 1963594). Note: nearly all actives have a fitted effect of over 35% in size. The gist of the method: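 HEK293 cells stably expressing human DRD2, pre-treated with PDE inhibitor Ro20-1724 (0.1 mM final) and compound 10 min at room temperature, then stimulated with NKH477 (200nM […]) for 30 min. cAMP read by HTRF (665/620 nm).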

Where “and” joins values, the source holds several entries; their conditions need not be identical. Equal entries are not always repeated. Inconclusive results are not listed. Some structures have more than one record in an assay (separate samples or runs), and their calls can disagree. Calls of active or inactive are those of the source. Unless noted, calls come from the whole dose curve.

Sequence of D(2) dopamine receptor (Homo sapiens) (P14416 whole entry, looked up): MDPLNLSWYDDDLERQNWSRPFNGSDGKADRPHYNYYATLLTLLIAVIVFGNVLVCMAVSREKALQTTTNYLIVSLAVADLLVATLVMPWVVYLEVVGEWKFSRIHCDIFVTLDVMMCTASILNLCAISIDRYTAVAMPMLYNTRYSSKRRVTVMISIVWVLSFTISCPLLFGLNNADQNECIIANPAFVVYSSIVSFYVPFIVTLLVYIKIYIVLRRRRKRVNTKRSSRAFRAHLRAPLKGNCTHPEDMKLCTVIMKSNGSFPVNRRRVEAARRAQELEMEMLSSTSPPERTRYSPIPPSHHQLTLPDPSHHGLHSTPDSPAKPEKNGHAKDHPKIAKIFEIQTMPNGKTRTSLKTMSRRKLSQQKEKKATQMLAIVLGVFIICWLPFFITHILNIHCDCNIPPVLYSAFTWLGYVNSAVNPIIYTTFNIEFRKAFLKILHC
Sequence of Muscarinic acetylcholine receptor M1 (Homo sapiens) (P11229 whole entry, looked up): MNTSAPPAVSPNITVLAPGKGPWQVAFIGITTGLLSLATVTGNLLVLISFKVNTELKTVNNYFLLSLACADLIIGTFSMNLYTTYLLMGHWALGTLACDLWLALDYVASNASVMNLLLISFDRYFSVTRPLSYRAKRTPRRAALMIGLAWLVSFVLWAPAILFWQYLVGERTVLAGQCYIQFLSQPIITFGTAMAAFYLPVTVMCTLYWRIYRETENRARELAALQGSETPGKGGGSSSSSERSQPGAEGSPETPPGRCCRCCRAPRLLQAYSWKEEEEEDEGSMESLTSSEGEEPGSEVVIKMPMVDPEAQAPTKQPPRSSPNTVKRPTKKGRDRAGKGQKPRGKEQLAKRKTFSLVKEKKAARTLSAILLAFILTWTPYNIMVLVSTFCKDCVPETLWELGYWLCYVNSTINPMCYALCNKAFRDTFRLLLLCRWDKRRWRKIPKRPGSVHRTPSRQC
Sequence of Beta-2 adrenergic receptor (Homo sapiens) (P07550 whole entry, looked up): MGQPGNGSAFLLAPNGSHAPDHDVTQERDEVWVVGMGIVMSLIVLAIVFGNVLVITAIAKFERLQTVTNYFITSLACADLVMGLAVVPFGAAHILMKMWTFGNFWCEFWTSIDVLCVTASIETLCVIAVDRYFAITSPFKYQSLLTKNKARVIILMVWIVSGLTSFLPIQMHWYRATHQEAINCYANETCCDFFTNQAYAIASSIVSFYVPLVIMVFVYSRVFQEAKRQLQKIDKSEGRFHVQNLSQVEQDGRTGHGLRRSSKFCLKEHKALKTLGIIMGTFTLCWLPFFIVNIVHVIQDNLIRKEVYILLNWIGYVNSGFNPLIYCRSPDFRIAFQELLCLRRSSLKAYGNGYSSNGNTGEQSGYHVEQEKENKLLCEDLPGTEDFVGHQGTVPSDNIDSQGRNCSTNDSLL
Sequence of Gonadotropin-releasing hormone receptor (Homo sapiens) (P30968 whole entry, looked up): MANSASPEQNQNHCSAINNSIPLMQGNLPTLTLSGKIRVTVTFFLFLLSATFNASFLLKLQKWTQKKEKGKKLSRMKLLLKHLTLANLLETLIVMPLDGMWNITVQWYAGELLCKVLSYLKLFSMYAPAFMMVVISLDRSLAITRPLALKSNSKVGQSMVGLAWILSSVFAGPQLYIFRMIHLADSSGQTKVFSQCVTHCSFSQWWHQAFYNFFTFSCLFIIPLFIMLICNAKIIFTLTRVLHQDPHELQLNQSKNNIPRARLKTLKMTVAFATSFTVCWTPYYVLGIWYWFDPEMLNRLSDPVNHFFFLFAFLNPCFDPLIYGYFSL
Sequence of 5-hydroxytryptamine receptor 2A (Homo sapiens) (P28223 whole entry, looked up): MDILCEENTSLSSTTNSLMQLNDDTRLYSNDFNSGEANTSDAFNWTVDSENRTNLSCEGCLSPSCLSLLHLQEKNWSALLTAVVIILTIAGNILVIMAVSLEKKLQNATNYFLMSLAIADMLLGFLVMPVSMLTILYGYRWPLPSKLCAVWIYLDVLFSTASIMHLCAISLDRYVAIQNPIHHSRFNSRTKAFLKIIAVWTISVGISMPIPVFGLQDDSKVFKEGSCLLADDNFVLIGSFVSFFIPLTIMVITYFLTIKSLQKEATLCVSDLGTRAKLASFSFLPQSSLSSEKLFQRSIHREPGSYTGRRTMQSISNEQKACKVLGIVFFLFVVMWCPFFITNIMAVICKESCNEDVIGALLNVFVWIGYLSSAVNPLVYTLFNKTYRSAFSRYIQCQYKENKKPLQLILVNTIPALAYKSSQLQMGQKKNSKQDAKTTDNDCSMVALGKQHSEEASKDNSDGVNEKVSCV

In the case of `CCN(CC)CCN1C(=O)CN=C(c2ccccc2F)c2cc(Cl)ccc21`, the Potency result in experiment [1], in experiment [2], in experiment [3], in [4], in [5] and in experiment [6] was “inactive” throughout. Moreover, the Potency result in experiment [7], in [8], in experiment [9], in [10], in experiment [11] and in [12] was “inactive” throughout. Further, the Potency entry in experiment [13], in experiment [14], in experiment [15], in experiment [16] and in experiment [17] was “inactive” each time.
As for `CCOP(=S)(OCC)SCCSCC`, the Potency entry in experiment [1], in [2], in experiment [3], in [4], in experiment [7] and in [8] was “inactive” in each case. The Potency entry in [9], in experiment [10], in experiment [11], in experiment [12], in experiment [18] and in [13] was “inactive” throughout. In addition, the Potency entry in [14], in experiment [15], in [16], in [19] and in experiment [17] was “inactive” each time.
Consider `CCCCCCCCCCCCCC[P+](CCCCCC)(CCCCCC)CCCCCC`, for which the Potency in [1] is 7.73 µM (active) and 19.5 µM (active) and inactive; in experiment [7], 14.5 µM (active) and 20.6 µM (active) and inactive; in [8] it was 16.3 µM (active) and 20.6 µM (active) and inactive; in experiment [9], 7.29 µM (active) and 18.4 µM (active); in [17] it was 12.2 µM (active) and 21.9 µM (active) and inactive. Also, the Potency entry in experiment [2], in experiment [3], in experiment [4], in [5], in experiment [6] and in [11] was “inactive” in each case. In addition, the Potency result in experiment [12], in experiment [18], in experiment [13], in experiment [16] and in experiment [19] was “inactive” each time.
In the case of `c1ccc2c(c1)sc1ccccc12`, the Potency result in experiment [1], in [2], in [3], in [4], in experiment [6] and in experiment [7] was “inactive” in each case. For the same compound, the Potency entry in experiment [8], in experiment [9], in experiment [10], in [11], in experiment [18] and in experiment [14] was “inactive” in each case. Besides, the Potency entry in experiment [15], in experiment [16], in [19] and in experiment [17] was “inactive” throughout.
Regarding `CCOP(=O)(CN(CCO)CCO)OCC`, the Potency result in [1], in [2], in experiment [3], in experiment [4], in experiment [5] and in [6] was “inactive” in each case. Further, the Potency entry in [8], in experiment [9], in [10], in experiment [11], in [12] and in [18] was “inactive” in each case. For the same compound, the Potency entry in experiment [13], in experiment [14], in experiment [15], in experiment [16], in experiment [19] and in experiment [17] was “inactive” throughout.
Consider `ClCc1ccccc1CCl`, for which the Potency entry in experiment [1], in experiment [3], in experiment [4], in experiment [5], in [6] and in [7] was “inactive” each time. Besides, the Potency result in [8], in experiment [9], in experiment [10], in experiment [11], in experiment [12] and in experiment [13] was “inactive” throughout. For the same compound, the Potency result in experiment [14], in [15], in experiment [16], in experiment [19] and in [17] was “inactive” each time. The Potency in experiment [2] is 61.1 µM (active).
